Among the test systems are MOLT-4 leukemia; SR leukemia; RPMI-8226 leukemia; OVCAR-8 ovarian; OVCAR-5 ovarian; OVCAR-4 ovarian; SK-OV-3 ovarian; IGROV1 ovarian; OVCAR-3 ovarian; HS 578T breast; NCI/ADR-RES ovarian; T-47D breast; BT-549 breast; MDA-MB-435 melanoma; SW-620 colon; MCF7 breast; HCT-116 colon; HCC-2998 colon; KM12 colon.
What all share (experiment): NCI-60 one-dose screen, 48 h (100 = growth as untreated, 0 = no growth, -100 = all killed)
Holding throughout (details): 10 µM unless noted

Each structure is given as a SMILES string. The panel holds about 83,000 compounds, 20% with a hit somewhere; the sample as a whole holds those more often.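 96-well plates, one dose, 48 hours. Percent growth reported; active if below 10.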 A number with no mark means an inactive call. Activity calls are given as the source filed them.

Regarding `CC[C@H](C)[C@H](NC(=O)[C@H]1CCCCN1C)C(=O)N(C)[C@H](CC(=O)c1nc(C(=O)N[C@@H](Cc2ccccc2)C[C@H](C)C(=O)O)cs1)C(C)C`, the growth in the test with MOLT-4 leukemia is 64.4%; in the test with SR leukemia it was 27.8%; in the test with RPMI-8226 leukemia, 43.2%; in the test with OVCAR-8 ovarian, 96.9%; with OVCAR-5 ovarian, 107%; in the test on OVCAR-4 ovarian it was 106%. Moreover, the growth was 91.5% with SK-OV-3 ovarian; 76.5% with IGROV1 ovarian; 55.8% with OVCAR-3 ovarian; 72.2% with HS 578T breast; 113% with NCI/ADR-RES ovarian; 64.8% in the test on T-47D breast. Further, the growth in the test with BT-549 breast was 63%; with MDA-MB-435 melanoma it was 15.5%; in the test with SW-620 colon, 50.2%; with MCF7 breast it was 23.1%; in the test with HCT-116 colon it was 77.3%; with HCC-2998 colon it was 87.9%.

For `CC(=O)[O][Hg][c]1c(N)c(C)cc(C)c1F`, the growth is -11.2% (active) in the test on MOLT-4 leukemia; -11.2% (active) in the test with SR leukemia; -12.3% (active) in the test on RPMI-8226 leukemia; -29.5% (active) in the test with OVCAR-8 ovarian; 47.3% in the test on OVCAR-5 ovarian; 42% with OVCAR-4 ovarian. The growth in the test with SK-OV-3 ovarian is 69.8%; with IGROV1 ovarian it was -32.7% (active); with OVCAR-3 ovarian, -45.8% (active); with HS 578T breast it was 26.8%; with NCI/ADR-RES ovarian it was 74.6%; with T-47D breast it was -20% (active). The growth with BT-549 breast is -14% (active); in the test with MDA-MB-435 melanoma, -60.5% (active); with SW-620 colon, -19.5% (active); in the test with MCF7 breast, -5.09% (active); in the test with HCT-116 colon, 25.7%; with HCC-2998 colon, 93.7%.

For `COC(C(=O)[C@@H](O)[C@@H](C)O)[C@@H]1Cc2cc3cc(O[C@H]4C[C@@H](O[C@H]5C[C@@H](O)[C@H](O)C(C)O5)[C@H](O)C(C)O4)c(C)c(O)c3c(O)c2C(=O)[C@H]1O[C@H]1C[C@@H](O[C@H]2C[C@@H](O[C@H]3C[C@@H](O)[C@@H](O)C(C)O3)[C@@H](O)C(C)O2)[C@H](O)C(C)O1` (some centres undefined), the growth is 23.9% in the test with MOLT-4 leukemia; 14.3% with SR leukemia; 9.15% (active) in the test with RPMI-8226 leukemia; 2.92% (active) in the test on OVCAR-8 ovarian; 13.7% in the test with OVCAR-5 ovarian; 25.2% in the test with OVCAR-4 ovarian. Further, the growth was 25.5% with SK-OV-3 ovarian; 18.2% in the test with IGROV1 ovarian; 4.91% (active) in the test with OVCAR-3 ovarian; 14.5% with HS 578T breast; 85.5% in the test with NCI/ADR-RES ovarian; -1.75% (active) in the test on T-47D breast. Besides, the growth in the test with BT-549 breast is -27.2% (active); with MDA-MB-435 melanoma, -37.2% (active); with SW-620 colon, 22.2%; in the test on MCF7 breast it was 0.0061% (active); with HCT-116 colon, 2.29% (active); with HCC-2998 colon, -5.17% (active). The growth in the test with KM12 colon was 4.05% (active).

As for `COc1ccc(/C=C\c2cc(OC)c(OC)c(OC)c2)c(NS(=O)(=O)c2ccc(Cl)cc2)c1O`, the growth was 10.1% with MOLT-4 leukemia; 7.33% (active) in the test with SR leukemia; 7.02% (active) in the test with RPMI-8226 leukemia; 2.97% (active) with OVCAR-8 ovarian; 49.2% in the test with OVCAR-5 ovarian; 33.1% in the test with OVCAR-4 ovarian. Moreover, the growth in the test on SK-OV-3 ovarian is 21.9%; in the test with IGROV1 ovarian, 30.1%; in the test on OVCAR-3 ovarian it was -31.1% (active); in the test on HS 578T breast, 10.9%; in the test with NCI/ADR-RES ovarian, -7.04% (active); in the test with T-47D breast, 84.7%. Besides, the growth in the test with BT-549 breast is 58.2%; in the test with MDA-MB-435 melanoma it was -48% (active); in the test with SW-620 colon, 27%; in the test on MCF7 breast it was 12.7%; with HCT-116 colon it was 6.81% (active); in the test with HCC-2998 colon, 12.7%.

As for `COC(=O)[C@@]1(C)CC[C@]2(C)CC[C@]3(C)C4=CC(=O)c5c(cc(O)c(O)c5C)[C@]4(C)CC[C@@]3(C)[C@@H]2C1`, the growth in the test with MOLT-4 leukemia is 18.3%; in the test with SR leukemia, 51.2%; in the test with RPMI-8226 leukemia, 27%; in the test on OVCAR-8 ovarian, 60.4%; in the test with OVCAR-5 ovarian, 119%; in the test on OVCAR-4 ovarian it was 47.4%. The growth in the test with SK-OV-3 ovarian was 58.3%; in the test with IGROV1 ovarian it was 50.8%; in the test with OVCAR-3 ovarian it was 47.9%; with HS 578T breast, 79.5%; in the test on NCI/ADR-RES ovarian, 63.4%; in the test on T-47D breast, 54.1%. For the same compound, the growth with BT-549 breast was 82.1%; in the test on MDA-MB-435 melanoma it was 58.5%; in the test on SW-620 colon, 60.3%; with MCF7 breast, 41.9%; in the test with HCT-116 colon, 31.3%; in the test with HCC-2998 colon, 76.7%. Also, in the test with KM12 colon, the growth was 50.4%.

For `CC1=C(CCCOC(=O)CN)C2=C(C)C3(CC3)[C@@](C)(O)C(=O)C2=C1`, the growth in the test on MOLT-4 leukemia was 84.5%; in the test on SR leukemia it was 94.7%; in the test with RPMI-8226 leukemia, 88.8%; in the test on OVCAR-8 ovarian, 73.8%; in the test with OVCAR-5 ovarian, 114%; in the test on OVCAR-4 ovarian it was 85%. Moreover, the growth was 51.3% in the test with SK-OV-3 ovarian; 32.8% in the test with IGROV1 ovarian; 101% in the test on OVCAR-3 ovarian; 93.9% with HS 578T breast; 84.7% in the test with NCI/ADR-RES ovarian; 63.6% in the test on T-47D breast. Besides, the growth is 65.8% in the test on BT-549 breast; 101% with MDA-MB-435 melanoma; 91.5% in the test on SW-620 colon; 71.1% in the test with MCF7 breast; 71.5% in the test with HCT-116 colon; 85.1% in the test with HCC-2998 colon. In addition, in the test with KM12 colon, the growth was 100%.

`Nc1ccc(-c2nc3cc(F)ccc3[se]2)cc1F`: the growth is 63.5% in the test with MOLT-4 leukemia; 15.5% with SR leukemia; 63.2% with RPMI-8226 leukemia; 92.3% in the test on OVCAR-8 ovarian; 47.9% with OVCAR-5 ovarian; 65.8% in the test on OVCAR-4 ovarian. Also, the growth with SK-OV-3 ovarian was 55.1%; in the test with IGROV1 ovarian it was 38.7%; in the test on OVCAR-3 ovarian, 81%; with HS 578T breast, 103%; in the test on NCI/ADR-RES ovarian it was 91.5%; in the test on T-47D breast it was 14.6%. The growth was 67.8% with BT-549 breast; 97.7% with MDA-MB-435 melanoma; 97.2% in the test on SW-620 colon; 5.06% (active) in the test on MCF7 breast; 58.9% in the test with HCT-116 colon; 30.9% with HCC-2998 colon. Further, in the test with KM12 colon, the growth is 54%.

On to `Cn1cc(-c2csc(-c3cn(CCCCN4CCCCC4)c4ccc(F)cc34)n2)c2cccnc21`, for which the growth with MOLT-4 leukemia was -62% (active); in the test on SR leukemia, -44.9% (active); in the test on RPMI-8226 leukemia it was 1.18% (active); in the test with OVCAR-8 ovarian, 91.8%; in the test on OVCAR-5 ovarian, 103%; with OVCAR-4 ovarian, 87%. Also, the growth is 100% with SK-OV-3 ovarian; 71.7% with IGROV1 ovarian; 87.7% in the test on OVCAR-3 ovarian; 67.9% with HS 578T breast; 81.7% with NCI/ADR-RES ovarian; 81.5% in the test on T-47D breast. Besides, the growth in the test with BT-549 breast was 81.1%; in the test on MDA-MB-435 melanoma, -91.1% (active); with SW-620 colon, -69.9% (active); in the test on MCF7 breast, -55.9% (active); in the test on HCT-116 colon, 94.9%; in the test on HCC-2998 colon it was 96.5%. In addition, the growth with KM12 colon is 82.5%.

The values are drawn from PubChem BioAssay (NCI).
